# Reference: PubChem BioAssay (NCATS)
# Results filed as inconclusive are left out. Unmarked numbers belong to inactive results. Calls of active or inactive are those of the source. Calls follow the shape of the dose curve; as a rule, active = well fitted inhibition curve with a large enough effect; inconclusive = small, poorly fitted or top-dose-only effect; inactive = flat fitted curve, though single readings scatter.
# Assay: Cytometry Cell-Based qHTS for Inhibitors of the mTORC1 Signaling Pathway in MEF cells (AID 2668);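 as to activity change, negative = inhibition: Tsc2-/- p53-/- mouse embryonic fibroblasts stably re-expressing wild-type Tsc2; percent cells positive for phospho-rpS6 Ser235/236 relative to propidium iodide stain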
# Details: mTORC1 pathway readout; series mostly up to 38.3 µM; activity change, negative = inhibition: at the top concentration
# Excerpt: NIH Molecular Libraries Probe Production Centers Network [MLPCN]
# NIH Chemical Genomics Center [NCGC]
# Assay Submitter (PI): Blenis, John; Hoffman, Greg; Harvard University
# NCGC Assay Overview: The mammalian target of rapamycin (mTOR) is an intracellular serine/threonine kinase Aberrant regulation of mTOR signaling plays a causative role in a number of human diseases, including cancer, benign tumors such as lymphangioleiomyomatosis (LAM) and Tuberous Sclerosis Complex (TSC), and metabolic diseases such as diabetes and obesity. This project aims to identify inhibitors of ribosomal protein S6 (rpS6) phosphorylation. The phosphorylation of rpS6 is a key event downstream of mTOR activation. The assay uses a phospho-specific antibody of phospho-rpS6 to detect inhibitors of mTOR activation. Mutations in the Tsc1 and Tsc2 genes are the underlying genetic lesions responsible for TSC, causing constitutive activation of the mTORC1 pathway and leading to profound effects on cell metabolism. Aberrant metabolism in cancer has recently received significant attention as a target to develop therapeutic agents in the treatment of cancer.1 As Tsc2-/- cells have lost the ability to respond to energy and growth factor deprivation, these cells are unable to properly down regulate cellular biosynthetic processes in response to metabolic stress, and are thus extremely sensitive to glucose deprivation-induced death.2 A central goal of this project is to explore the unique cell survival and metabolic properties of cells with Tsc1 or Tsc2 by screening for compounds that selectively target the Tsc2-/- MEFs by screening both Tsc2-/- and WT MEF cell lines. We hope to better understand these aspects of TSC physiology in order to exploit them for therapeutic benefit.
# NCGC Acumen Assay Protocol:
# For quantitative high throughput analysis of mTORC1 signaling, we developed a cell-based assay for immuno-fluorescence based detection of rpS6 phosphorylation on the Acumen Explorer that will be used a platform for the primary small molecule screen. Mouse embryonic fibroblasts (MEFs) are cultured in 1536-well plates using DMEM + 10% FBS. Twenty-four hrs after plating, test compounds (solubilized in DMSO) are delivered and incubated with the cells for 24 hrs at 37 degree Celsius. Following the incubation, media with compound is aspirated and the cells are fixed in 4% paraformaldehyde (PFA) containing PBS + 0.2% TX-100. Next, PFA is aspirated, cells are washed two times with PBS plus 0.2% TX-100 and the cells are blocked for 1 hr at room temperature (blocking buffer: LiCOR Blocking Buffer plus 0.2% TX-100). This is followed by aspiration and staining with Alexa-488 conjugated-phospho-rpS6 Ser235/236 antibody for 2 hours at room temperature (Cell Signaling Technology # 4803, 1:50 dilution in blocking buffer). Cells are washed two times with PBS plus 0.2% TX-100, and stained with 10 uM propidium iodide (PI) for 20-25 minutes for cell number measurement (1:500 dilution of Hoescht staining is also added for IN Cell imaging). The plates are scanned on the Acumen Explorer laser scanning instrument (TTP Labtech) using the 488nm laser for simultaneous excitation of the Alexa-488 and PI. The fluorescence emission from the Alexa-488 conjugated rpS6 phospho-235/236 antibody staining is selected using a […] band pass filter. Fluorescence emission from the PI stain is selected using a 575-640 nm band pass filter. The normalized phospho-S6 staining is calculated as the ratio of the integrated Alexa 488 intensity divided by the integrated PI intensity for the single concentration rapamycin control (7.5 nM) and DMSO columns. […] Inhibition of the pathway is defined based on the normalized phospho-S6 intensity in rapamycin treated cells. […]
# Potency is read from the fitted curve at half-maximal effect.
Compound,"activity change, negative = inhibition [%]",Potency
CCCCCC[C@@H]([C@@H](C)O)n1cnc2c(N)ncnc21,5.07,
COc1ccccc1N1CCN(CCN(C(=O)c2ccc(F)cc2)c2ccccn2)CC1,2.83,
CC(C)[C@@H]1CC[C@@H](C)C[C@@H]1P(=O)(c1ccccc1)c1ccccc1,-2.42,
CC[n+]1c(/C=C/C=C2/N(C)c3ccccc3C2(C)C)sc2ccccc21,,82.6 nM (active)
Cn1c(=O)c2[nH]c(-c3ccc(S(=O)(=O)O)cc3)nc2n(C)c1=O,6.67,
CC(C)C[C@H](NC(=O)[C@H](O)[C@H](N)Cc1ccccc1)C(=O)O,8.15,
CN(C)CCC(c1ccc(Br)cc1)c1ccccn1 (stereo not given),13.6,
CNc1cc(NS(=O)(=O)c2ccc(N)cc2)nc(NC)n1,1.96,
CCN(CC)CCOC(=O)c1cc(Cl)c(N)cc1OC,1.4,
COC(=O)C(N)Cc1ccc(Cl)cc1 (stereo not given),9.32,
Nc1ncnc2c1ncn2C1CCCO1 (stereo not given),3.3,
CC(C)NC[C@H](O)COc1cccc2ccccc12,3.96,
CC(=O)O[C@H]1Cc2ccccc2N(C(N)=O)c2ccccc21,-0.397,
Cc1ccc([N+](=O)[O-])cc1S(=O)(=O)N(C)C,6.83,
NC(Cc1cccc(-c2ccccc2CP(=O)(O)O)c1)C(=O)O (stereo not given),6.76,
CCc1ccc2c(-c3cccc(Cl)c3)nc(=O)n(CC)c2n1,-2.16,
CCn1c(=O)[nH]c2cc(Cl)c(Cl)cc21,-12.9,
N[C@H](C(=O)O)c1cc(O)cc(O)c1,7.5,
O=C(O)CCC(=O)N1CCCC1C(=O)O (stereo not given),-0.809,
CC(=O)/C(C)=N/O,6.63,

Compound,"activity change, negative = inhibition [%]",Potency
Clc1nccc2c1ccc1ccccc12,-1.58,
CCCC[C@@]1(C2CCCC2)Cc2cc(OCC(=O)O)c(Cl)c(Cl)c2C1=O,-0.623,
CN1CCC2(CCN3CCc4c(oc5ccccc45)C3C2)N(C)C1=O (stereo not given),-23,
CCCCCCC(=O)OC1CC(C)(C)NC(C)(C)C1,-17.2,
COc1cc(C(O)C(=O)O)ccc1O (stereo not given),4.14,
C[C@@]1(C2CCCC2)Cc2cc(OCC(=O)O)c(Cl)c(Cl)c2C1=O,5,
N#CC(C#N)=C(N)/C(C#N)=C/c1ccc(O)cc1,1.88,
CC[N+](CC)(CC)CC(=O)Nc1c(C)cccc1C,0.0436,
CN(C)CCCc1cc(C(=O)Nc2ccc(-c3ccncc3)cc2)ccc1O,3.93,
N[C@H](C(=O)O)[C@H]1C[C@@H]1C(=O)O,1.69,
CC(=O)SC1CC2=CC(=O)CC[C@]2(C)C2CC[C@@]3(C)C(CC[C@@]34CCC(=O)O4)C12 (stereo not given in full),20.1,
O=C(O)Cc1ccc(O)c(O)c1,-4.05,
COc1cc(C(O)CO)ccc1O (stereo not given),2.28,
COC(=O)C1=C(C)NC(C)=C([N+](=O)[O-])C1c1ccccc1C(F)(F)F (stereo not given),0.411,
O=C(O)C1CCCNC1 (stereo not given),9.76,
Cc1cc2c(cc1Cl)N(C(=O)Nc1ccnc3ccccc13)CC2,-17.1,
NCCCNCCCCNCCCN,-1.81,
NS(=O)(=O)c1cccc2c1c([N+](=O)[O-])cc1nc(O)c(O)nc12,-2.31,
Fc1ccc(CN(C2=NCCN2)c2c(Cl)cccc2Cl)cc1,-21.5,
CCCn1c(=O)c2[nH]c(C3CCCC3)nc2n(CCC)c1=O,11.4,
